# Screening data (PubChem)
# Pin1 inhibitor: qHTS Assay to Find Inhibitors of Pin1. Pin1 FP peptide displacement, HiFluor488, 10 min. 390,000 tested, 0.009% active. Potency, µM (highest dose often 115 µM), for inactives: at the highest dose activity, negative = inhibition, most hits filed as inhibitors; active = well fitted inhibition curve with a large enough effect in the polarisation, with a control signal flat, not every such curve was filed as active; inconclusive = small, poorly fitted or top-dose-only effect, or effect the other way, or a change in a side signal; inactive = no such curve, though single readings can be large or run the other way; the % refers to the polarisation; also: potency is read from the fitted curve at half-maximal effect; % is scaled to controls: 0 for no effect and ±100 for the full control effect
# Target sequence (Q13526 whole entry, looked up): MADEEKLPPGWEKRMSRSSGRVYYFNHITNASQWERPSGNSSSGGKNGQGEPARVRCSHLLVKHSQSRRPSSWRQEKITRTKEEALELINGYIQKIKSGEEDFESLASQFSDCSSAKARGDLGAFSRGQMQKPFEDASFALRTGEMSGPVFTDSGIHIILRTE
# PI4K2A block: qHTS for small molecular inhibitors of PI4K2A | activity change, negative = inhibition, % at 76.9 µM | AID 1346378, 2018 | purified PI4K2A, ADP-Glo luminescence, 1 h; active compounds read low | 420,000 tested, 0.13% active; in the data active = activity change below about -50%; inconclusive = mostly about -30% to -49%;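 also: -100% = wells without enzyme as full effect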
#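 In this quantitative HTS, ADP production by PI4K2A was quantified luminescently after 1 h at ambient temperature; 100 microM adenosine served as plate-quality control.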
# B2AR arrestin: qHTS assay of beta-arrestin-biased ligands of beta2-adrenergic receptor; beta-arrestin recruitment to beta2AR, cell-based reporter; Potency, µM (doses to about 46.1 µM), for inactives: at the top dose activation, hits mostly activators; AID 492947, 2010; 330,000 tested, 0.02% active;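 also: potency is read from the fitted curve at half-maximal effect; 0% = DMSO controls and full agonism = EC100 isoproterenol or metaproterenol; nearly all actives have a fitted effect of over 65% in size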
# Epigenetic derep: Quantitative High-Throughput Screen for Regulators of Epigenetic Control | murine LDR cells, GFP reporter derepression, 30 h | Potency, µM (doses to about 53.9 µM), without a hit: at the highest dose GFP activation, actives largely listed as activators | 280,000 tested, 0.2% active; also: potency is read from the fitted curve at half-maximal effect; % of control where 0% means no effect; nearly all actives have a fitted effect of over 60% in size
#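 GFP-positive cell count by laser-scanning cytometry (objects 20–120 um) after 30 h, 37 C compound exposure of murine LDR cells; reporter is CMV-GFP integrated at a silenced locus, inducible by HDAC or DNMT inhibitors.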
# p53 reactivation: qHTS assay for re-activators of p53 using a Luc reporter; H1299 p53-A138V BP100-luciferase reporter, luminescence, 24 h; Potency, µM (series often up to 92.2 µM), for the others: at the top dose activity change, positive = activation, usual class: activators; 320,000 tested, 0.063% active; AID 504706, 2011; also: potency is read from the fitted curve at half-maximal effect; % of control where 0% means no effect; nearly all actives have a fitted effect of over 45% in size
#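 H1299 (p53-null), stable ts p53-A138V + BP100-Luc; 1000 cells/well, Opti-MEM/10% FBS; cpd 4 pt, 1:5; 24 h, 37 deg C, 5% CO2; detection reagent 10 min RT; luminescence.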
# Giardia kill: Small Molecules that selectively kill Giardia lamblia: qHTS. activity change, % at 7.66 µM, hits read low. AID 540267, 2011. 340,000 tested, 0.15% active. Giardia lamblia trophozoite viability; in the data active = activity change below about -80%; inconclusive = between about -30% and that limit;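 also: parasites exposed to compound for two days anaerobically before the ATP read; % is scaled to controls: 0 for no effect and ±100 for the full control effect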
#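 Luminescence from cellular ATP indicates surviving trophozoites (100 cells/well) following 48 hrs anaerobic compound treatment at 37 deg C; signal develops 15-30 min at room temperature.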
# The depositor's hits bear a star; ? = inconclusive; . = no result shown. The list is not random: actives were taken first. Their share in the collection is about 0.44%. Unless noted, calls follow the shape of the dose curve; as a rule, active = well fitted curve in the direction sought with a large enough effect; inconclusive = small, poorly fitted or top-dose-only effect, or another doubt; inactive = no such curve, though single readings can be large; an effect the other way counts as inactive or inconclusive.
SMILES,Pin1 inhibitor,PI4K2A block,B2AR arrestin,Epigenetic derep,p53 reactivation,Giardia kill
Cc1onc(-c2ccccc2)c1C(=O)Nc1ncc([N+](=O)[O-])s1,13%,4,0%,.,-4%,-94*
Nc1c(C(=O)NCC2CCCO2)sc2nc3c(c(-c4ccco4)c12)CC/C3=C\c1ccco1 (stereo not drawn),?,-76*,-1%,0%,-10%,2
Cc1ccc(CCn2c3c(c4cc(Cl)ccc42)CN(C)CC3)cn1,.,-5,.,.,.,.
COC(=O)c1ccc(NC(=O)c2cccc(OC)c2)cc1,13%,-51*,-1%,-1%,?,-8
O=S(=O)(Nc1cc(Sc2ncn[nH]2)c(O)c2ccccc12)c1ccccc1,45µM*,-64*,0%,12%,-11%,-17
COC[C@@H](c1ccc(C(F)(F)F)cc1)N1CCN(C2(C)CCN(C(=O)c3c(C)ncnc3C)CC2)C[C@H]1C,.,3,.,.,.,.
Cc1cc(C)cc(NC(=O)/C=C/c2ccc([N+](=O)[O-])s2)c1,6%,8,-1%,8%,?,?
Cc1c(Cl)cccc1NS(=O)(=O)c1cc2c(cc1Cl)CCC(=O)N2,1%,.,.,.,.,.
N#Cc1c(NC(=S)NC(=O)c2ccccc2)sc2c1CCN(CCc1ccccc1)C2,.,.,-1%,5.6µM*,14%,.
COc1ccc(C(=O)Nc2ccc3[nH]ccc3c2)cc1,-2%,?,.,.,.,-89*
COc1cc(CNc2ccc(O)cc2)cc(Br)c1OCc1ccccc1F,.,-51*,0%,3%,20%,12
CC(C)(C)NCC(O)COc1ccccc1OCC1CCCO1 (stereo not drawn),.,0,.,.,.,.
CC(=O)OC(C)OC(=O)C(C)c1ccc(-c2ccccc2)c(F)c1 (stereo not drawn),.,-3,.,.,.,.
O=[S+]([O-])(NC[C@H]1CCC[C@H](CN[S+](=O)([O-])c2c(F)cccc2F)C1)c1ccc2c(c1)OCCO2,0%,.,.,.,.,.
CCN1C(=S)SC(=O)C1=C1C=C(C)N(CCOC)C(C)=C1,.,.,0%,8%,?,.
COc1ccc(C(=O)O/N=C(\C)c2ccccc2)cc1,3%,-95*,0%,0%,8%,-7
CSc1nc(N(CCO)CCO)c2sc3nc(-c4ccco4)c4c(c3c2n1)CCC4,?,-56*,0%,14%,-35%,-24
O=C1/C(=C/c2ccc(N3CCCC3)cc2)NC(=S)N1C1CC1,?,-3,-1%,18µM*,13%,10
O=C(Cc1ccc([N+](=O)[O-])cc1)N/N=C/c1ccc([N+](=O)[O-])o1,0%,-2,0%,-8%,0%,-89*
CCOC(=O)c1c(NC(=O)c2ccccc2Cl)sc2c1CCc1ccccc1-2,2%,5,0%,7%,-2%,0
O=S(=O)(c1cccc(C(F)(F)F)c1)n1c(/C=C/c2ccccc2)nc2ccccc21,-2%,-61*,.,1%,.,.
O=C(CNc1cccc2ccccc12)N/N=C/c1ccc([N+](=O)[O-])o1,0%,0,0%,2%,18%,-96*
Cc1ccc(NS(=O)(=O)c2ccc3ccccc3c2)cc1C,5%,.,.,.,.,.
O=C(O)c1ccc(Oc2nc3ccccc3s2)cc1,3%,-61*,.,.,.,10
C/C(=N\NC(=O)c1ccc(O)cc1)c1ccc2c(c1)Nc1ccccc1S2,60%,-2,0%,0%,-2%,2
SMILES,Pin1 inhibitor,PI4K2A block,B2AR arrestin,Epigenetic derep,p53 reactivation,Giardia kill
COc1ccc(C(=O)COc2ccccc2C(N)=O)cc1,2%,5,-1%,-1%,3%,-6
O=[S+]([O-])(c1c(F)cccc1F)N1CCN([S+](=O)([O-])c2c(F)c(F)c(F)c(F)c2F)CC1,1%,.,.,.,.,.
O=c1cc(-c2ccccc2)nc2nc(-c3ccccc3)[nH]n12,2%,-1,0%,-2%,32µM*,-2
Cc1ccnc(NC(=O)c2ccc([N+](=O)[O-])o2)c1,?,11,0%,0%,?,?
Cc1ccc(NS(=O)(=O)c2cc3c(cc2-c2cn[nH]c2)NC(=O)CO3)cc1C,-9%,.,.,.,.,.
O=C1N/C(=C/c2ccc(N3CCCC3)cc2)C(=O)N1c1ccccc1,34%,3,1%,16µM*,8%,3
Cc1ccnn1CC(=O)N/N=C/c1ccc([N+](=O)[O-])s1,-2%,1,0%,0%,25%,-96*
